The text below walks through data of the supplement of paper PMC12669032.

Unmarked numbers belong to inactive results.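 The calls were made as follows: active = AUC reduced over 20% with Padj below 0.05 in at least 2 of 3 replicates; inactive = otherwise.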

In the first assay the test system is Escherichia coli IAI1. Briefly: growth AUC relative to DMSO control (median of replicates) (fraction); higher = more growth (less inhibition), active = hit call of the paper. As to conditions: 20 µM; 24 h. The procedure, abridged: (§1)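 Gut bacterial monocultures in mGAM were treated with 20 µM compound (1% DMSO) and grown anaerobically at 37 °C in round-bottom 96-well plates from OD600 0.05. OD600 was read hourly for 24 h, with the minimum OD set to 0. Area under the growth curve was normalised to the plate median of solvent-only wells, or to row and column medians on the industrial chemical plate. Each value is the median of three biological replicates, each grown on a separate day.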
`CCCN(CCC)c1c([N+](=O)[O-])cc(C(C)C)cc1[N+](=O)[O-]`: the “growth AUC” value is 0.996.
Still for that read-out and setting: for `Nc1ccncc1` the value was 0.983; for `CCCSP(=O)(OCC)SCCC`, 0.987; for `BrCCBr`, 1.01.
Still for that read-out and setting: for `CCCC(Cn1cncn1)c1ccc(Cl)cc1Cl` (configuration not stated) the value was 1.03; for `Nc1nc(N)nc(NC2CC2)n1`, 0.986.
On to `C#CC(C)(C)NC(=O)c1cc(Cl)cc(Cl)c1`, for which the “growth AUC” value was 0.963.
`Oc1ccc(Cl)cc1`: the “growth AUC” value is 0.951.
Still for that read-out and setting: for `CNC(=O)Oc1cccc2c1OC(C)(C)O2` the value was 0.993.
The same measure, in the same setting: for `CCNc1nc(Cl)nc(NC(C)(C)C#N)n1` the value was 0.988; for `ClC1=C(Cl)C(Cl)(C2(Cl)C(Cl)=C(Cl)C(Cl)=C2Cl)C(Cl)=C1Cl`, 1.01; for `COP(=O)(OC)Oc1ccc(S(C)(=O)=O)c(C)c1`, 0.983.
In the case of `CC(C)(C)C(O)C(Oc1ccc(-c2ccccc2)cc1)n1cncn1` (mixture of isomers), the “growth AUC” value was 1.05.
As for `CC(C)(C)N(NC(=O)c1ccc(Cl)cc1)C(=O)c1ccccc1`, the “growth AUC” value is 1.01.
On to `Cc1ccccc1[N+](=O)[O-]`, for which the “growth AUC” value was 0.992.
As for `CCN(CC)C(=O)C(C)Oc1cccc2ccccc12` (configuration not stated), the “growth AUC” value was 1.01.
As for `CCN(CC)C(=O)SCc1ccc(Cl)cc1`, the “growth AUC” value was 1.01.
Consider `CNC(=O)ON=C(CS(C)=O)C(C)(C)C` (configuration not stated), for which the “growth AUC” value was 0.998.
With `COP1(=S)OCc2ccccc2O1` (configuration not stated), the “growth AUC” value is 1.
In the case of `O=C(O)C(Cl)Cl`, the “growth AUC” value was 0.966.
Still for that read-out and setting: as for `N#CN=C1SCCN1Cc1ccc(Cl)nc1`, the figure is 0.996; as for `CC(C)NC(=O)N1CC(=O)N(c2cc(Cl)cc(Cl)c2)C1=O`, 0.983.
For the compound `O=[N+]([O-])c1ccccc1`, the “growth AUC” value was 1.01.
In the case of `[Cl][Sn]([c]1ccccc1)([c]1ccccc1)[c]1ccccc1`, the “growth AUC” value was 0.964.
On the same count and under the same terms, for `Nc1ncn[nH]1` the value was 1.01; for `CC(C)OC(=O)C(O)(c1ccc(Br)cc1)c1ccc(Br)cc1`, 1.01; for `CNC1=C(c2cccc(C(F)(F)F)c2)C(=O)C(c2ccccc2)O1` (configuration not stated), 0.992.
On the same count and under the same terms, as for `O=c1oc2ccccc2c(O)c1C1CC(c2ccc(-c3ccc(Br)cc3)cc2)Cc2ccccc21` (configuration not stated), the figure is 1.

A further assay deals with Eubacterium rectale. The description is as above. As to conditions: 20 µM; 24 h. The method in brief: as §1
Regarding `O=C(O)C1(O)c2ccccc2-c2ccc(Cl)cc21` (configuration not stated), the “growth AUC” value was 0.947.
For the compound `O=C(O)C(F)(F)C(F)(F)C(F)(F)C(F)(F)C(F)(F)C(F)(F)C(F)(F)F`, the “growth AUC” value is 1.
With `COP(=O)(OC)OC=C(Cl)Cl`, the “growth AUC” value was 1.04.
On the same count and under the same terms, as for `CCCN(CC)CC1COC2(CCC(C(C)(C)C)CC2)O1` (configuration not stated), the figure is 0.987.
The same measure, in the same setting: as for `CCOP(=O)(SC(C)CC)N1CCSC1=O` (configuration not stated), the figure is 0.862; as for `O=NN(CCO)CCO`, 0.977; as for `CSc1nc(N=[N+]=[N-])nc(NC(C)C)n1`, 1.05.
Turning to `COP(=O)(OC)Oc1ccc(S(C)=O)c(C)c1` (configuration not stated), the “growth AUC” value is 0.797.
As for `O=C(Nc1ccccc1)N(Cc1ccc(Cl)cc1)C1CCCC1`, the “growth AUC” value is 1.03.
Same read-out and setting: as for `CC(C)OC(=O)C(C(=O)OC(C)C)=C1SCCS1`, the figure is 1.02; as for `CCC(C)[C@H]1O[C@]2(C=C[C@@H]1C)C[C@@H]1C[C@@H](C/C=C(\C)[C@@H](O[C@H]3C[C@H](OC)[C@@H](O[C@H]4C[C@H](OC)[C@@H](O)[C@H](C)O4)[C@H](C)O3)[C@@H](C)/C=C/C=C3\CO[C@@H]4[C@H](O)C(C)=C[C@@H](C(=O)O1)[C@]34O)O2.CO[C@H]1C[C@H](O[C@H]2[C@H](C)O[C@@H](O[C@@H]3/C(C)=C/C[C@@H]4C[C@@H](C[C@]5(C=C[C@H](C)[C@@H](C(C)C)O5)O4)OC(=O)[C@@H]4C=C(C)[C@@H](O)[C@H]5OC/C(=C\C=C\[C@@H]3C)[C@]54O)C[C@@H]2OC)O[C@@H](C)[C@@H]1O` (some centres not stated), 1.01.
As to `CCCN(CCC)c1c([N+](=O)[O-])cc(C(C)C)cc1[N+](=O)[O-]`, the “growth AUC” value is 1.02.
The same measure, in the same setting: for `Nc1ccncc1` the value was 0.949; for `CCCSP(=O)(OCC)SCCC`, 1.07.
Regarding `BrCCBr`, the “growth AUC” value was 1.06.
As for `CCCC(Cn1cncn1)c1ccc(Cl)cc1Cl` (configuration not stated), the “growth AUC” value was 0.73 (active).
The same measure, in the same setting: for `Nc1nc(N)nc(NC2CC2)n1` the value was 1.04; for `C#CC(C)(C)NC(=O)c1cc(Cl)cc(Cl)c1`, 1.04.
Take `Oc1ccc(Cl)cc1`: the “growth AUC” value was 0.921.
With `CNC(=O)Oc1cccc2c1OC(C)(C)O2`, the “growth AUC” value is 0.967.
`CCNc1nc(Cl)nc(NC(C)(C)C#N)n1`: the “growth AUC” value was 0.889.
Regarding `ClC1=C(Cl)C(Cl)(C2(Cl)C(Cl)=C(Cl)C(Cl)=C2Cl)C(Cl)=C1Cl`, the “growth AUC” value is 0.861.
Same read-out and setting: for `COP(=O)(OC)Oc1ccc(S(C)(=O)=O)c(C)c1` the value was 0.795; for `CC(C)(C)C(O)C(Oc1ccc(-c2ccccc2)cc1)n1cncn1` (mixture of isomers), 0.964; for `CC(C)(C)N(NC(=O)c1ccc(Cl)cc1)C(=O)c1ccccc1`, 1.
Turning to `Cc1ccccc1[N+](=O)[O-]`, the “growth AUC” value is 1.
With `CCN(CC)C(=O)C(C)Oc1cccc2ccccc12` (configuration not stated), the “growth AUC” value is 0.983.
For the compound `CCN(CC)C(=O)SCc1ccc(Cl)cc1`, the “growth AUC” value is 0.921.
For `CNC(=O)ON=C(CS(C)=O)C(C)(C)C` (configuration not stated), the “growth AUC” value is 1.14.
Take `COP1(=S)OCc2ccccc2O1` (configuration not stated): the “growth AUC” value is 1.08.
On the same count and under the same terms, for `O=C(O)C(Cl)Cl` the value was 0.977.
With `N#CN=C1SCCN1Cc1ccc(Cl)nc1`, the “growth AUC” value was 0.979.
Turning to `CC(C)NC(=O)N1CC(=O)N(c2cc(Cl)cc(Cl)c2)C1=O`, the “growth AUC” value is 0.995.
`O=[N+]([O-])c1ccccc1`: the “growth AUC” value is 1.07.
In the case of `[Cl][Sn]([c]1ccccc1)([c]1ccccc1)[c]1ccccc1`, the “growth AUC” value was 0.0221 (active).
The same measure, in the same setting: as for `Nc1ncn[nH]1`, the figure is 0.987.
Same read-out and setting: as for `CC(C)OC(=O)C(O)(c1ccc(Br)cc1)c1ccc(Br)cc1`, the figure is 0.912; as for `CNC1=C(c2cccc(C(F)(F)F)c2)C(=O)C(c2ccccc2)O1` (configuration not stated), 1; as for `O=c1oc2ccccc2c(O)c1C1CC(c2ccc(-c3ccc(Br)cc3)cc2)Cc2ccccc21` (configuration not stated), 0.567 (active).
